Results published in PubChem BioAssay (EPA / NIEHS).
Inconclusive results are not listed. Calls of active or inactive are those of the source. The calls were made as follows, unless noted: active = hit-call score of the fitted dose curve at least 0.9, where 1 is the maximum; inactive = score below 0.9.

What was measured:
[1] = BSK_LPS_PGE2: BioMAP Diversity Plus: LPS Assay for Prostaglandin E2 (PGE2) Biomarker Activity (AID 2283082); conditions: primary human HUVEC with PBMC; actives raise or lower the signal;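 as to AC50: secreted prostaglandin E2 measured by ELISA in LPS-stimulated co-culture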
How it was run: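 HUVEC plus human PBMC co-culture stimulated with LPS; secreted PGE2 quantified by ELISA 24 h after chemical dosing. Activity fitted bidirectionally against DMSO baseline; parallel SRB staining (0.1% SRB after 10% TCA fixation, 560 nm) flags overt cytotoxicity.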

[2] = read-out: Tissue Factor, F3 (gene 2152); assay: BSK_LPS_TissueFactor: BioMAP Diversity Plus: LPS Assay for Tissue Factor Biomarker Activity (AID 2283084); conditions: primary human HUVEC with PBMC; actives raise or lower the signal
How it was run: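 Compound was added to an endothelial cell/PBMC co-culture, and after 24 h tissue factor (CD142) was read by ELISA. Gain or loss of signal was fitted against a DMSO baseline, and parallel SRB staining (560 nm) tracked overt cytotoxicity.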

[3] = read-out: Tumor necrosis factor (Homo sapiens) (UniProt P01375); assay: BSK_LPS_TNFa: BioMAP Diversity Plus: LPS Assay for Tumour Necrosis Factor alpha (TNFa) Biomarker Activity (AID 2283085); conditions: primary human HUVEC with PBMC; actives raise or lower the signal
How it was run: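 Human umbilical vein endothelial cells co-cultured with PBMC and stimulated with LPS. TNFa was measured by ELISA 24 h after chemical dosing, fitted bidirectionally relative to DMSO.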

[4] = read-out: Vascular cell adhesion molecule 1 (VCAM1), VCAM1 (gene 7412); assay: BSK_LPS_VCAM1: BioMAP Diversity Plus: LPS Assay for Vascular cell adhesion molecule 1 (VCAM1) Biomarker Activity (AID 2283086); conditions: primary human HUVEC with PBMC; actives raise or lower the signal
How it was run: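 Human umbilical vein endothelial cells co-cultured with PBMC and stimulated with LPS; VCAM-1 measured by ELISA 24 h after dosing. Bidirectional curve fitting against DMSO baseline; cytotoxicity tracked in parallel by SRB total-protein staining.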

CD40, CD40 (gene 958) = assay: BSK_SAg_CD40: BioMAP Diversity Plus: SAg Assay for CD40 Biomarker Activity (AID 2283088); conditions: primary human HUVEC with PBMC; actives raise or lower the signal
How it was run: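 CD40 is measured by fluorescence ELISA in an endothelial/PBMC primary human co-culture at 24 h post-dose. Fitting is bidirectional, DMSO baseline. Parallel SRB staining (560 nm) flags cytotoxicity.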

CD69, CD69 (gene 969) = assay: BSK_SAg_CD69: BioMAP Diversity Plus: SAg Assay for CD69 Biomarker Activity (AID 2283089); conditions: primary human HUVEC with PBMC; actives raise or lower the signal;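 as to AC50: cell surface CD69 protein quantified by ELISA with fluorescence detection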
How it was run: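 Values derive from bidirectional fitting relative to DMSO vehicle. Cells: umbilical vein endothelium plus peripheral blood mononuclear cells, treated 24 h before fluorescent ELISA for CD69.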

[5] = read-out: Monocyte Chemoattractant Protein-1 (MCP1), CCL2 (gene 6347); assay: BSK_SAg_MCP1: BioMAP Diversity Plus: SAg Assay for Monocyte Chemoattractant Protein-1 (MCP1) Biomarker Activity (AID 2283090); conditions: primary human HUVEC with PBMC; actives raise or lower the signal
How it was run: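 MCP-1 levels in the endothelial–PBMC SAg co-culture were quantified by ELISA at 24 h post-dosing; both increases and decreases versus DMSO scored. Cytotoxicity monitored by SRB total protein in parallel cultures.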

[6] = read-out: E-selectin (Homo sapiens) (UniProt P16581); assay: BSK_SAg_Eselectin: BioMAP Diversity Plus: SAg Assay for Eselectin Biomarker Activity (AID 2283091); conditions: primary human HUVEC with PBMC; actives raise or lower the signal
How it was run: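 Cell-surface E-selectin is read by ELISA at 24 h in the SAg co-culture of HUVEC and PBMC. Curves are fitted in both directions relative to DMSO. Parallel SRB total-protein staining tracks overt toxicity.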

[7] = read-out: Monokine induced gamma interferon (MIG), CXCL9 (gene 4283); assay: BSK_SAg_MIG: BioMAP Diversity Plus: SAg Assay for Monokine induced gamma interferon (MIG) Biomarker Activity (AID 2283092); conditions: primary human HUVEC with PBMC; actives raise or lower the signal
How it was run: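 Values reflect bidirectional fitting of ELISA-measured MIG against DMSO vehicle, taken 24 h after dosing of a co-culture of human umbilical vein endothelial cells and peripheral blood mononuclear cells.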

[8] = BSK_SAg_PBMCCytotoxicity: PBMC Cytotoxicity Assessment in the BioMAP Diversity Plus: SAg Assay (AID 2283093); conditions: primary human HUVEC with PBMC;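 also: PBMC viability measured as Alamar Blue reduction fluorescence at 546/580 nm; fitted both ways against DMSO so a hit may be loss or gain of signal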;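 as to AC50: PBMC superantigen activated with SEB plus TSST-1 one hour after compound addition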
How it was run: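 Human umbilical vein endothelial cells co-cultured with PBMC; PBMC (75,000/well) pre-treated with compound 1 h, then activated with SEB and TSST-1 (20 ng/mL final each) for 90 h. Alamar Blue added 6 h, fluorescence 546/580 nm; bidirectional fit versus DMSO.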

[9] = read-out: Interleukin-8 (IL8), CXCL8 (gene 3576); assay: BSK_SAg_IL8: BioMAP Diversity Plus: SAg Assay for Interleukin-8 (IL8) Biomarker Activity (AID 2283094); conditions: primary human HUVEC with PBMC; actives raise or lower the signal
How it was run: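 Human umbilical vein endothelial cells co-cultured with PBMC, stimulated with superantigen; IL-8 measured by ELISA 24 h after chemical dosing. Bidirectional fitting versus DMSO; SRB staining in parallel cultures tracks cytotoxicity.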

[10] = BSK_SAg_SRB: Viability Assessment in the BioMAP Diversity Plus: SAg Assay (AID 2283096); conditions: primary human HUVEC with PBMC;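 also: cells read one day after compound addition; hits may be either gain or loss of signal compared with DMSO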
How it was run: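 Endothelial/PBMC primary human co-culture; compound 24 h; fix 10% TCA, stain 0.1% SRB, A560; protein content as cytotoxicity proxy; bidirectional curve fit, DMSO = baseline.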

[11] = read-out: Macrophage colony-stimulating factor (MCSF), CSF1 (gene 1435); assay: BSK_LPS_MCSF: BioMAP Diversity Plus: LPS Assay for Macrophage colony-stimulating factor (MCSF) Biomarker Activity (AID 2283083); conditions: primary human HUVEC with PBMC; actives raise or lower the signal
How it was run: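 Bidirectional fitting against DMSO was applied to M-CSF levels read by ELISA at 24 h post-dose. The system pairs human umbilical vein endothelium with peripheral blood mononuclear cells; parallel SRB staining tracked cytotoxicity.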

[12] = target: human CYP19A1, CYP19A1 (gene 1588) (UniProt P11511); assay: NVS_ADME_hCYP19A1: NovaScreen (NVS) CYP450-related Enzyme Activity (ADME) Assay for human CYP19A1 (AID 2283098; active = hit-call score of the fitted dose curve at least 0.9, where 1 is the maximum)
How it was run: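 Cell-free enzyme assay with recombinant protein and a specific fluorogenic substrate, read by fluorescence intensity 0.5 h after dosing. Primary screen ran in duplicate at 10 uM; actives were retested in concentration series. Loss of signal versus acetonitrile baseline.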

[13] = target: human CYP2B6, CYP2B6 (gene 1555) (UniProt P20813); assay: NVS_ADME_hCYP2B6: NovaScreen (NVS) CYP450-related Enzyme Activity (ADME) Assay for human CYP2B6 (AID 2283101; active = hit-call score of the fitted dose curve at least 0.9, where 1 is the maximum)
How it was run: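 Compounds were first screened in duplicate at 10 uM against recombinant enzyme, with the fluorescent product measured after 1 hour. Active compounds were retested over a concentration series. Loss of fluorescence versus acetonitrile control was scored as reduced enzyme activity.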

[14] = BSK_SAg_Proliferation: Cell Proliferation Assessment in the BioMAP Diversity Plus: SAg Assay (AID 2283095); conditions: primary human HUVEC with PBMC
How it was run: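 Human umbilical vein endothelial cells co-cultured with PBMC; sulforhodamine B total-protein staining (0.1% SRB after 10% TCA fixation, absorbance 560 nm) at 96 h in sub-confluent culture. Fitted bidirectionally against DMSO.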

CD38, CD38 (gene 952) = assay: BSK_SAg_CD38: BioMAP Diversity Plus: SAg Assay for CD38 Biomarker Activity (AID 2283087); conditions: primary human HUVEC with PBMC; actives raise or lower the signal
How it was run: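 Human HUVEC plus PBMC co-culture stimulated with superantigen; CD38 measured by ELISA 24 h after chemical dosing. Fluorescence read-out, bidirectional fit against DMSO; cytotoxicity tracked in parallel by SRB and Alamar Blue.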

Measured: AC50

E-selectin (Homo sapiens), sequence (P16581 whole entry, looked up): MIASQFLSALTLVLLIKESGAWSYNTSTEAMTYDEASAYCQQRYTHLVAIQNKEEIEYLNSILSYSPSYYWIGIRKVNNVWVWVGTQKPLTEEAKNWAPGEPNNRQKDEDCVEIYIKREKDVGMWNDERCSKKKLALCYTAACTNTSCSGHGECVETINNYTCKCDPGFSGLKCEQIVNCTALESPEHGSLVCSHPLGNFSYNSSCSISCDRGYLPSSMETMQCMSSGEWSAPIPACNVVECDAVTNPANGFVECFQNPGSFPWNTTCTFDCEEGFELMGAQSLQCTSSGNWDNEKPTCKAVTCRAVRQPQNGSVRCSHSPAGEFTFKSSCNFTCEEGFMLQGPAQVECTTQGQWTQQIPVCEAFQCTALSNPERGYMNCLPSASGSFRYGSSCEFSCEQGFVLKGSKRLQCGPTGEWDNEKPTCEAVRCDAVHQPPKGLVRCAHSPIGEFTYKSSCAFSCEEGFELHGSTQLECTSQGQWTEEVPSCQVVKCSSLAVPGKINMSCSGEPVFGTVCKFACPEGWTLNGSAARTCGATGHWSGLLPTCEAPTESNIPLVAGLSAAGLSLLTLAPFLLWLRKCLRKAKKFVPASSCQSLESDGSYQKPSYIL
Tumor necrosis factor (Homo sapiens), sequence (P01375 whole entry, looked up): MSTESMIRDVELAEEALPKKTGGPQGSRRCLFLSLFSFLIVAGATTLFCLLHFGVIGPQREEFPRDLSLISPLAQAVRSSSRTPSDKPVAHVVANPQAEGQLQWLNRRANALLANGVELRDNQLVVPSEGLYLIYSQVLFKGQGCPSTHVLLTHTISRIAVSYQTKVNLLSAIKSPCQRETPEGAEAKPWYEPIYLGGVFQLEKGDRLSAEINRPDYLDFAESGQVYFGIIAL
human CYP2B6, CYP2B6 (gene 1555), sequence (P20813 whole entry, looked up): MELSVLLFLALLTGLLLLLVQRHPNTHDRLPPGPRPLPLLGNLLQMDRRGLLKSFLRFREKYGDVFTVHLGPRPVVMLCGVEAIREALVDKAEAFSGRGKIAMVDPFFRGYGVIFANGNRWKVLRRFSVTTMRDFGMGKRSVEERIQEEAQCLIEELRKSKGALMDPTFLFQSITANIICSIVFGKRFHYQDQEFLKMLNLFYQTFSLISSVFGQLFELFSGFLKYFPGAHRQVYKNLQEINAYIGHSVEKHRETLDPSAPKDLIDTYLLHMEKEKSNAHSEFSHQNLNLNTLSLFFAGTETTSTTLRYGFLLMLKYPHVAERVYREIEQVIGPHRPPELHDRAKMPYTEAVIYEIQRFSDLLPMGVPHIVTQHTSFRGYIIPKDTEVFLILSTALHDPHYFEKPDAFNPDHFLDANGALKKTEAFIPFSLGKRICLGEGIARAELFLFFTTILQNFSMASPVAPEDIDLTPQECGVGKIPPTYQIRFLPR
human CYP19A1, CYP19A1 (gene 1588), sequence (P11511 whole entry, looked up): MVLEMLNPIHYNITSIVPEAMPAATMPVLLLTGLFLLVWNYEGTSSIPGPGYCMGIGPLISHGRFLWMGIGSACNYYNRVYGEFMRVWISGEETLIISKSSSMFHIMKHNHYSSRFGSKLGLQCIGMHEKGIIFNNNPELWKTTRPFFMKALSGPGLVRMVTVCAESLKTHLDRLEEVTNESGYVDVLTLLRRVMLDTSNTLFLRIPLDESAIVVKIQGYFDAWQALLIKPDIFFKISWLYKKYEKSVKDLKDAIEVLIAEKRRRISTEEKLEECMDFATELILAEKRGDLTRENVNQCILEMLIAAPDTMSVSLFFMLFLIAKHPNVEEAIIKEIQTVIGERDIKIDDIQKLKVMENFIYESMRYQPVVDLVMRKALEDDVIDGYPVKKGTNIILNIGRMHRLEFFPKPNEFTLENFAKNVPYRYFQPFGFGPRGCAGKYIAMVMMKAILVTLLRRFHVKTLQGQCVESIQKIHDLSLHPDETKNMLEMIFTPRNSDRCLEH

c1ccc2cc3ccccc3cc2c1
inactive: [1] | [2] | [3] | [4] | CD40, CD40 (gene 958) | CD69, CD69 (gene 969) | [5] | [6] | [7] | [8] | [9] | [10]

CCN(CC)C(=S)SSC(=S)N(CC)CC
active: [1] 14.9 µM | [11] 30.3 µM | [2] 27.6 µM | [3] 15.4 µM | [4] 28 µM | CD69, CD69 (gene 969) 20 µM | [5] 28.4 µM | [6] 32.6 µM | [7] 36.3 µM | [8] 20 µM | [10] 30.8 µM | [13] 0.405 µM
inactive: [12]

O=S(=O)(O)CCC(F)(F)C(F)(F)C(F)(F)C(F)(F)C(F)(F)C(F)(F)F
inactive: [1] | [2] | [3] | [4] | CD40, CD40 (gene 958) | CD69, CD69 (gene 969) | [5] | [6] | [7] | [8] | [14] | [10]

COCc1nnc(-c2ccc[n+]([O-])c2)n1-c1c(Cl)c(Cl)cc2[nH]c(=O)c(=O)[nH]c12
inactive: [1] | [2] | [3] | [4] | CD40, CD40 (gene 958) | CD69, CD69 (gene 969) | [5] | [6] | [7] | [8] | [9] | [14] | [10]

COc1cc(C(C)C)c2c(c1)S(=O)(=O)N(COc1cc(=O)n3cccc(OCCN4CCCCC4)c3n1)C2=O
active: [4] 6.02 µM | CD40, CD40 (gene 958) 5 µM | CD69, CD69 (gene 969) 5 µM | [5] 5 µM | [6] 5 µM
inactive: [1] | [2] | [3] | CD38, CD38 (gene 952) | [7] | [8] | [10]

OCC(CO)(CO)CO
inactive: [1] | [11] | [2] | [3] | [4] | CD40, CD40 (gene 958) | CD69, CD69 (gene 969) | [5] | [6] | [7] | [8] | [10]

CCCOc1ccc(S(=O)(=O)N2CCN(CC)CC2)cc1-c1nc2c(CC)n(Cc3ccccn3)nc2c(=O)[nH]1
inactive: [1] | [2] | [4] | CD38, CD38 (gene 952) | CD40, CD40 (gene 958) | CD69, CD69 (gene 969) | [5] | [6] | [7] | [8] | [9] | [14] | [10]
active: [3] 3.63 µM

NCC(F)(F)C(F)(F)C(F)(F)C(F)(F)F
inactive: [1] | [11] | [2] | [3] | [4] | CD40, CD40 (gene 958) | CD69, CD69 (gene 969) | [5] | [6] | [7] | [8] | [10]

CC(C)CCCCCCOC(=O)C1CCCCC1C(=O)OCCCCCCC(C)C (stereo not drawn)
active: [8] 3.51 µM
inactive: [1] | [2] | [3] | [4] | CD38, CD38 (gene 952) | CD40, CD40 (gene 958) | CD69, CD69 (gene 969) | [5] | [6] | [7] | [9] | [10]

O=C(O)[C@H](O)[C@@H](O)C(=O)O
inactive: [1] | [11] | [2] | [3] | [4] | CD40, CD40 (gene 958) | CD69, CD69 (gene 969) | [5] | [6] | [7] | [8] | [14] | [10]

CC(C)c1nnc2ccc(-c3ocnc3-c3cc(F)ccc3F)cn12
inactive: [11] | CD40, CD40 (gene 958) | [7] | [10]
active: [1] 0.346 µM | [2] 0.356 µM | [3] 0.148 µM | [4] 0.979 µM | CD69, CD69 (gene 969) 3.59 µM | [5] 3.97 µM | [6] 10.6 µM | [8] 0.882 µM
